Screens deposited in PubChem BioAssay by National Center for Advancing Translational Sciences (NCATS).
Only some compounds are listed: those with a hit (about 5.4% of all), similar ones and a draw of the others.
Six1-Eya2 blk: blocks human Six1 binding to Eya2; Q15475+O00167; AlphaScreen GST-Six1/His-Eya2 binding, biochemical; hits give low values; activity change, % (no concentration beside the values); 0.56% of 360,000 active; AID 651725; in the data active = activity change below about -65%; inconclusive = mostly about -30% to -63%; note: % is set by controls: 0 for no effect and ±100 for the full control effect
Target sequence (O00167 whole entry, looked up): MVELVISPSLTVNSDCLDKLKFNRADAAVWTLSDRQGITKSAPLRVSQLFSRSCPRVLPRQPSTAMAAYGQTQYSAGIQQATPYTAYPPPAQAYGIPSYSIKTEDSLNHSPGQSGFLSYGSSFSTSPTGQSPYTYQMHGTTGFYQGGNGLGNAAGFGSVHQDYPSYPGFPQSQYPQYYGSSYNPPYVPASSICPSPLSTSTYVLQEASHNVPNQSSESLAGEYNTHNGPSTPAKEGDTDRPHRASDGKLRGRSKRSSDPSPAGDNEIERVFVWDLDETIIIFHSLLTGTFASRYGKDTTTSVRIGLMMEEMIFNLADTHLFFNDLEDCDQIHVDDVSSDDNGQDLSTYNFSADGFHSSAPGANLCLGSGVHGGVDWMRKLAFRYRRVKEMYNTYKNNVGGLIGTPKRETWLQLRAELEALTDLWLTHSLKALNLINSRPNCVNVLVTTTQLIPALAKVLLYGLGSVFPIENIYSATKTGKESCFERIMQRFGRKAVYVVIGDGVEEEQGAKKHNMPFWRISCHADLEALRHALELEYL
Target sequence (Q15475 whole entry, looked up): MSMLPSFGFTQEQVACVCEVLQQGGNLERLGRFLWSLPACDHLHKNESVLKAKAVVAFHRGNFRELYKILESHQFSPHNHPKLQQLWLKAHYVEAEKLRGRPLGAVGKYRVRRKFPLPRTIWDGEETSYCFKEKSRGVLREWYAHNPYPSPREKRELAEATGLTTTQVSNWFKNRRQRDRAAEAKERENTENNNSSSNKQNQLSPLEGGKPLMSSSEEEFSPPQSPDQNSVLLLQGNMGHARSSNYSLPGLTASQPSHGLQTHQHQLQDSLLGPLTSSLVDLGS
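AlphaScreen luminescence read after one hour at 37 °C in darkness. Pin-transferred compounds met GST-Six1 and His-Eya2 protein (5X stock 250 nM/500 nM) plus glutathione donor and Ni-chelate acceptor beads (5X, 50 ug/mL).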
RORgamma inh: inhibitors of mouse ROR gamma transcriptional activity; Potency, µM (doses to about 53.6 µM), without a hit: top-dose activity change, negative = inhibition, most hits filed as inhibitors; 5.4% of 310,000 active; P51450; AID 2551; Drosophila S2 Gal4-RORgamma UAS-luciferase reporter, 20 h; note: potency is the fitted concentration of half-maximal effect; % is set by controls: 0 for no effect and ±100 for the full control effect; nearly all actives have a fitted effect of over 60% in size
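ROR gamma transcriptional activity was tracked as Gal4-UAS luciferase output in stably transfected Drosophila Schneider cells, with compound added 1 hr before 700 uM copper sulfate induction and a 20 hr ambient-temperature incubation.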
VP16 counter: Gal4-VP16 reporter inhibition counter-screen | AID 2546 | Drosophila S2 Gal4-VP16 UAS-luciferase, luminescence, 20 h | 3.5% of 310,000 active | Potency, µM (top dose mostly 53.6 µM), for inactives: at the highest dose activity, negative = inhibition, usual class: inhibitors;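 note: Gal4-VP16 expression switched on by copper sulfate through the metallothionein promoter; potency is the fitted concentration of half-maximal effect; % is set by controls: 0 for no effect and ±100 for the full control effect; nearly all actives have a fitted effect of over 50% in size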
p53 reactivator: re-activators of mutant p53. 0.063% of 320,000 active. H1299 p53-A138V BP100-luciferase reporter, luminescence, 24 h. Potency, µM (series often up to 92.2 µM), for inactives: at the highest dose activity change, positive = activation, most hits filed as activators; note: potency is the fitted concentration of half-maximal effect; % of control where 0% means no effect; nearly all actives have a fitted effect of over 45% in size
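H1299 (p53-null), stable ts p53-A138V + BP100-Luc; 1000 cells/well, Opti-MEM/10% FBS; cpd 4 pt, 1:5; 24 h, 37 deg C, 5% CO2; detection reagent 10 min RT; luminescence.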
CtBP-E1A blk: inhibitors of CtBP/E1A interaction; AID 651724; 0.49% of 340,000 active; AlphaScreen GST-E1A/His-CtBP binding, 1536-well; hits give low values; activity change, % (test concentration not listed); in the data active = activity change below about -65%; inconclusive = mostly about -30% to -63%; note: % is set by controls: 0 for no effect and ±100 for the full control effect
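In 5 uL wells, 23 nL compound meets equimolar GST-E1A and His-CtBP (5X stock 125 nM each) for 2 h, 37 °C. Beads (5X, 50 ug/mL) then 1 h, 37 °C, dark.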
An asterisk follows results filed as active; ? = inconclusive; nt = not tested or not shown; [ ] = another dose, or the depositor's remark. Unless noted, calls come from the whole dose curve; as a rule, active = well fitted curve in the direction sought with a large enough effect; inconclusive = small, poorly fitted or top-dose-only effect, or another doubt; inactive = no such curve, though single readings can be large; an effect the other way counts as inactive or inconclusive.

SMILES	Six1-Eya2 blk	RORgamma inh	VP16 counter	p53 reactivator	CtBP-E1A blk
Cc1ccc(S(=O)(=O)N2CC(C)N(C(=O)N3CCOCC3)C2C)cc1 (configuration not stated)	-6	6%	1%	4%	0
COc1cc(C2C(C#N)=C(N)OC3=C2C(=O)CCC3)c([N+](=O)[O-])cc1OC (configuration not stated)	-19	-10%	1%	5%	-26
Cc1ccc(NC(=O)COC(=O)[C@H](C)NC(N)=O)c(C)c1	7	-10%	-16%	9%	nt
CCc1cc(C(=O)c2ccc(OC)cc2)c(NC(=O)CN2CCCCC2)s1	0	7.1µM*	-24%	0%	nt
CCOc1cc(OCC)cc(C(=O)NCc2ccco2)c1	3	17%	-2%	-8%	-3
CCc1ccc(Nc2n[n+](-c3ccccc3)c(-c3cc(OC)c(OC)cc3Br)s2)cc1	-9	10µM*	-26%	nt	-1
O=C(N/N=C/c1cc(Br)ccc1O)c1cccc(N2CCCC2=O)c1	-78*	1µM*	5.6µM*	?	-67*
CSc1ncccc1C(=O)Nc1nc2ccc(Oc3ccccc3)cc2s1	-6	10µM*	?	?	nt
C#CCOCCOCCOCCNc1nc(N2CCN(C(=O)[C@H](CCCCN)n3cc(CN)nn3)CC2)nc(N2CCN(C(=O)[C@H](CCC(=O)O)n3cc([C@@H](N)CCSC)nn3)CC2)n1	-3	nt	nt	-5%	-7
N#Cc1c(Nc2ccccc2Cl)s[nH]c1=O	51	1.3µM*	3.2µM*	-15%	9
O=C(CC1SC(=NCCc2ccccc2)N(/N=C/c2cccs2)C1=O)Nc1ccc(Cl)cc1 (configuration not stated)	0	0.5µM*	0.79µM*	?	-1
CC(=O)Nc1nnc(-c2c(-c3c(Cl)cccc3Cl)noc2C)o1	-25	10µM*	?	-1%	-27
O=C(/C=C/[C@H]1O[C@@H](n2ccc(=O)[nH]c2=O)[C@H](O)[C@@H]1O)NCc1cccc2ccccc12	0	nt	nt	nt	7
CC(C)Cc1nc(N2CCN(C(=O)C(C)C)CC2)c(C#N)c2c1CCC2	0	1.4µM*	-5%	8%	2
COc1ccc(NC(=S)Nc2cccc(C(F)(F)F)c2)c(C)c1	-2	10µM*	?	-3%	8
C#CCOc1ccc(/C=C2\SC(=S)N(Cc3cccnc3)C2=O)cc1	-9	-34%	-10%	35µM*	-14
O=C(COc1cc(Cl)c(Cl)cc1Cl)Nc1ccc([N+](=O)[O-])cc1Cl	0	10%	8%	-3%	nt
CC(C)C[C@H](NC(=O)c1nc[nH]c1C(=O)NCCCCCN)C(=O)OCc1ccccc1	-3	nt	nt	0%	-6
COc1ccccc1OCC(=O)Nc1ccc(S(=O)(=O)N2CCOCC2)cc1	-5	-4%	11%	-1%	2
CN(C)c1ccc(N=Nc2ccc3ncccc3c2)cc1	?	nt	nt	nt	-29
Cc1[nH]c2ccccc2c1/C=N/NC(=S)NC(C)C	-23	2.5µM*	7.1µM*	0%	0
Cc1ccccc1C(=O)Nc1ccc2c(C#N)c3nc4ccccc4nc3n2c1	?	-2%	-5%	-2%	-71*
CCOc1cc(Br)ccc1S(=O)(=O)NCc1ccccc1	1	8%	-12%	-8%	-6
CCCCNC(=O)CSc1nc2ccc(N3CCOCC3)cc2c(=O)n1Cc1ccc(OC)cc1	5	?	-2%	5%	2
C=CCNC(=S)NNC(=O)COc1ccc(Br)cc1	3	5µM*	3.5µM*	0%	-3
SMILES	Six1-Eya2 blk	RORgamma inh	VP16 counter	p53 reactivator	CtBP-E1A blk
Cc1cc2nc(-c3cccc(Br)c3)c(Cc3ccccc3)n2c(C)c1Br	-7	nt	nt	nt	1
COc1ccc(C(=O)NC(=S)NNC(=O)COc2ccccc2)cc1	-2	7.1µM*	?	-9%	-6
O=C(CN1CC(=O)Oc2ccccc21)NCc1ccco1	-72*	-17%	-2%	27%	?
Cc1nc2c(-c3ccc(F)cc3)cnn2c(N)c1-c1ccccc1	24	0.045µM*	?	?	33
COc1ccccc1-c1nnc(Nc2nc3c(OC)cccc3s2)o1	3	1.6µM*	?	?	-5
CC(C)CNC(=S)NC1CC2CCC(C1)N2Cc1ccccc1 (configuration not stated)	2	10µM*	?	3%	4
CO[C@H]1COC(=O)C/C=C\[C@@H](C)COC(=O)[C@@H](OCc2ccccc2)/C=C\[C@@H]1C	nt	-16%[10 µM]	-7%[10 µM]	nt	nt
O=C(Nc1ccccc1)c1cn(CCBr)cn1	-1	nt	nt	nt	nt
COc1cccc(Nc2ncc3nc(-c4cc(F)cc(F)c4)c(=O)n(C4CC4)c3n2)c1	nt	0%	-10%	nt	nt
CCOc1cc(N2CCOCC2)c(OCC)cc1NC(=O)c1cnccn1	2	nt	nt	-14%	5
O=C(Cc1ccc(Br)cc1)Nc1nc2ccccc2[nH]1	11	?	-28%	12%	0
CN(C)c1ccc(/C=C/c2c([N+](=O)[O-])c(=O)n(C)c(=O)n2C)cc1	-1	3%	-4%	9%	-15
C[C@H](NC(=O)c1nc[nH]c1C(=O)N[C@@H](Cc1ccccc1)C(=O)OC(C)(C)C)C(=O)OC(C)(C)C	0	11µM*	?	-5%	-2
O=C(Nc1nnc(C2=COCCO2)o1)c1ccc(Cl)cc1	-22	0.63µM*	-88%	-2%	-17
CC(=O)Nc1cccc(-c2cn3ccc(C)cc3n2)c1	-6	?	?	2%	0
COc1ccccc1NC(=O)CSc1nc2n[nH]c(C)c2c(=N)n1-c1ccccc1Cl	?	?	-7%	-2%	-69*
CC(=C/c1ccccc1)/C=N/NC(=O)c1cnccn1	4	?	?	?	-1
O=C(NCc1ccc(N2CCCC2=O)cc1)c1cc(COc2c(F)cccc2F)on1	3	?	?	-24%	0
COc1ccc2c(c1)OC[C@H]1[C@H]2N2C(=O)CN(CCc3c[nH]c4ccccc34)C(=O)[C@@]2(C)[C@H]1c1ccccc1	-25	nt	nt	-10%	-20
COCCCN(C(=S)Nc1cc(Cl)cc(Cl)c1)C(C)c1ccccn1 (configuration not stated)	8	7.1µM*	?	5%	nt
O=C(Nc1nc2ccccc2c2nc3ccccc3n12)c1ccc(F)cc1	nt	3%	-5%	-10%	nt
COc1ccc(N2CCN(C(=O)COC(=O)/C=C/c3ccc(C(F)(F)F)cc3)CC2)cc1	-5	nt	nt	?	-14
CCn1ccnc1CN(C)Cc1cn(-c2ccc(C)cc2)nc1-c1ccc(F)cc1	-3	2.8µM*	16µM*	-2%	nt
S=C(Nc1ccc(Br)cc1)Nc1ccc2c(c1)OCCO2	-5	18µM*	?	9%	2
